Assay in all cases: MAPPIT interaction score (arbitrary units); higher = stronger binary interaction signal, active = hit call of the paper
Assay [1] concerns the target Vha13. To be noted: MAPPIT configuration: N-C; pair source set: screen_4.
For assay [2], the target named is Xbp1. The following applies: MAPPIT configuration: N-N; pair source set: Curagen_low_conf.
Assay [3] has as its target Zif. The following applies: MAPPIT configuration: N-N; pair source set: screen_2.
For assay [4], the target named is Vsx1. To be noted: MAPPIT configuration: N-C; pair source set: screen_3.
The target in assay [5] is Vps24. To be noted: MAPPIT configuration: N-N; pair source set: Curagen_high_conf.
For assay [6], the target named is abs. The following applies: MAPPIT configuration: N-N; pair source set: DPIM.
The target in assay [7] is Usp16-45. The following applies: MAPPIT configuration: N-N; pair source set: Curagen_low_conf.
Assay [8] concerns the target alrm. The following applies: MAPPIT configuration: N-N; pair source set: DPIM.

Values without a mark were called inactive.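 Rule for the calls: active = MAPPIT score above the 99th percentile of random reference set scores in the same batch; inactive = at or below it.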
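Note: HEK293T cells with Epo stimulation, STAT-responsive firefly luciferase reporter, fold induction versus unstimulated cells divided by the larger fold induction of two negative controls lacking either bait or prey.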

B1: Vha26 (protein)
chain: MALSDADVQKQIKHMMAFIEQEANEKAEEIDAKAEEEFNIEKGRLVQQQRLKIMEYYEKKEKQVELQKKIQSSNMLNQARLKVLKVREDHVSSVLDDARKRLGEVTKNQSEYETVLTKLIVQGLFQIMEPKVILRCREVDVPLVRNVLPAAVEQYKAQINQNVELFIDEKDFLSADTCGGVELLALNGRIKVPNTLESRLDLISQQLVPEIRNALFGRNVNRKFTD
As for B1, the MAPPIT interaction score in assay [1] was 1.21.

B2: Ubc2 (protein)
chain: MSSTPAAGSAAEVATSSATSNAPSAPSTTASNVSNTSQPTTAGTPQARGGRGSNANGGASGSNAGGGDEPRKEAKTTPRISRALGTSAKRIQKELAEITLDPPPNCSAGPKGDNLYEWVSTILGPPGSVYEGGVFFLDIHFSPEYPFKPPKVTFRTRIYHCNINSQGVICLDILKDNWSPALTISKVLLSICSLLTDCNPADPLVGSIATQYLQNREEHDRIARLWTKRYAT
On to B2, for which the MAPPIT interaction score in assay [2] is -0.108.

B3: eIF4E1 (protein)
chain: MQSDFHRMKNFANPKSMFKTSAPSTEQGRPEPPTSAAAPAEAKDVKPKEDPQETGEPAGNTATTTAPAGDDAVRTEHLYKHPLMNVWTLWYLENDRSKSWEDMQNEITSFDTVEDFWSLYNHIKPPSEIKLGSDYSLFKKNIRPMWEDAANKQGGRWVITLNKSSKTDLDNLWLDVLLCLIGEAFDHSDQICGAVINIRGKSNKISIWTADGNNEEAALEIGHKLRDALRLGRNNSLQYQLHKDTMVKQGSNVKSIYTL
On to B3, for which the MAPPIT interaction score in assay [3] was -0.101.

B4: Mst87F (protein)
chain: MCCGPCGPCCGPCCGPCCGPCGPCGGGCGPCYGPNVCGPCYACGPCGGCYCGYPCC
Turning to B4, in assay [4], the MAPPIT interaction score was 0.606.

B5: shrb (protein)
chain: MSFFGKMFGGKKEVAPTTGEAIQKLRETENMLIKKQEFLEAKIEDELNIARKNASKNKRVALQALKKKKRLEKQLQQIDGTLSTIEMQREALESANTNTAVLTTMKNAADALKRAHQNMDVDKVHDMMDDIAEQQDVAREISDAISNPVAFGADLDDEDLERELDELEQENFDKEIIGIPEPTPTLPEAPTEDLPEKAKEKKKATTTTAVEDDDDPDMKQLLSWSN
For the molecule B5, in assay [5], the MAPPIT interaction score was 0.054.

B6: mtTFB2 (protein)
chain: MLPLRCSWSFARANYSTKKELVTRYSGDFPEKLLNRKQKVPTHMYIANSEAAARINQYLEPHFQSSGCDTVMELNSGAGYFTRHLLDRESQFRRIILLESMDHFMPKIQELHTLYPERVKVRQGDFVNLWKLVYMDKMDGGSRVADLLSDVPQKAFTDDINMLVFGAVGSYPFFKHLINSLIFQTSLFNLGRCEMILAMPPPIYIHLTCNNEIGYLIYRSTSVLFQILFEHKFIAKVPREDFLPQQMAYSPTKSSKLGKVQSINPEYLYLVKFTPRRNLHELCQSQDLPALWFFIKQNYVSRRNRIIPNLEKWVPGCGPRLIINPKSSESVTPIYPDELPKKLPQYSCQSTTMSTRNYYPGINIYTQFGDLLPSQILTLFSQFRQWPEYGESSFLASLENALLKLETANDEPNLEDGVTLPEEDDAEADEIIEEESPVPATTPVKRRRKASS
As to B6, in assay [6], the MAPPIT interaction score was 2.

B7: AdSS (protein)
chain: MSASATNGTHYEQLHQGRTKMYKSKVDVVLGAQWGDEGKGKVVDMLASDVDIVCRCQGGNNAGHTVVANGTEFDFHLLPSGVVNEKCVSVIGNGVVIHLPSLFDEVLKNEAKGLQHLENRLIISDRAHLVFDFHQHVDGMQEAEKGGKSLGTTKKGIGPAYSSKATRNGIRVGELLGDFNLFSEKFKSIVATHVRLFPSINVDVEAELARYKDYADKVRPYVKDTICFLHTALRNGKTILVEGANAAMLDIDFGTYPYVTSSNCSIGGVLTGLGLPPQTIGEVIGVVKAYTTRVGDGPFPTEQLNDIGDLLQTRGFEVGVTTKRKRRCGWLDIPLLKYTSLVNGYTCICLTKLDILDTLPEIKVAVAYKKPNGEKLDHFPGTIAELGNIEVEYAVLPGWQTSTEEVRNFKELPENAQSYVRLLESELSVPVRWVGVGKGRESIINVH
B7: in assay [7], the MAPPIT interaction score is 1.38.

B8: sun (protein)
chain: MTAWRAAGITYIQYSNIAARILRESLKTGLRADAAKRDASHVKFTPWANGKPAQRQTQSES
On to B8, for which the MAPPIT interaction score in assay [8] was -0.31.

The values are drawn from the supplement of paper PMC10105736.
